# Assay results reported in the supplement of paper PMC7057948, “A genome-wide approach for identification and characterisation of metabolite-inducible systems” (Nature Communications, 2020).
# Tests used:
# Details in all cases: inducer concentration 5 mM; 6 h; Cupriavidus necator H16; minimal medium + 0.4% gluconate
# [1] = system: AcoR/P_H16_RS19445 acetoin biosensor (pEH052); assay: relative induction of RFP reporter vs primary effector; higher = stronger activation
# Protocol: (§1)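 Orthogonality screen of 21 primary inducers against 21 transcription factor/inducible promoter–mRFP biosensors in C. necator H16 in minimal medium, robotic 96-well format, 5 mM inducer, 30 °C. OD-normalised RFP fluorescence was read 6 h later and expressed as relative induction (%) = 100 × (FL compound − FL uninduced)/(FL primary inducer − FL uninduced); mean of n=4. Cognate pairs (100% by definition) omitted.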
# [2] = system: AraC/P_araBAD L-arabinose biosensor (pEH176); assay: as above
# Protocol: as §1
# [3] = system: FdsR/P_H16_RS03165 formate biosensor (pEH134); assay: as above
# Protocol: as §1
# [4] = system: GabR/P_H16_RS23655 GABA biosensor (pEH256); assay: as above
# Protocol: as §1
# [5] = system: HpdA/P_H16_RS24175 L-tyrosine biosensor (pEH158); assay: as above
# Protocol: as §1
# [6] = system: NahR/P_H16_RS08125 salicylate biosensor (pEH042); assay: as above
# Protocol: as §1
# [7] = system: OapR/P_H16_RS01330 beta-alanine biosensor (pEH147); assay: as above
# Protocol: as §1
# [8] = system: PcaQ/P_H16_RS30145 3,4-dihydroxybenzoate biosensor (pEH161); assay: as above
# Protocol: as §1
# [9] = system: PhgR/P_H16_RS05530 phenylglyoxylate biosensor (pEH155); assay: as above
# Protocol: as §1
# [10] = system: SauR/P_H16_RS13695 sulfonatoacetate biosensor (pEH157); assay: as above
# Protocol: as §1
# [11] = system: TtdR/P_H16_RS10665 tartrate biosensor (pEH083); assay: as above
# Protocol: as §1
# [12] = system: XdhR/P_H16_RS05055 xanthine biosensor (pEH154); assay: as above
# Protocol: as §1
# [13] = system: heterologous L-rhamnose-inducible system; assay: as above
# Protocol: as §1
# [14] = system: heterologous acrylate-inducible system; assay: as above
# Protocol: as §1
# [15] = system: heterologous cumate-inducible system; assay: as above
# Protocol: as §1
# [16] = system: heterologous itaconate-inducible system; assay: as above
# Protocol: as §1
# [17] = system: BadR/P_H16_RS27200 cyclohexanecarboxylate biosensor (pEH159); assay: as above
# Protocol: as §1
# [18] = system: BenM/P_H16_RS09790 benzoate biosensor (pEH148); assay: as above
# Protocol: as §1
# [19] = system: AcoR/P_H16_RS19445 acetoin biosensor (pEH052); assay: relative induction of RFP reporter vs primary effector (background-corrected); higher = stronger activation of the biosensor
# Protocol: (§2)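 C. necator H16 strains, each carrying one of 21 transcription factor/inducible promoter–mRFP biosensor plasmids, were grown in minimal medium in 96-well plates (robotic platform). Each was exposed to 46 structurally or metabolically related compounds at 5 mM at 30 °C. OD-normalised RFP fluorescence was read 6 h later and expressed as relative induction (%) = 100 × (FL compound − FL uninduced)/(FL primary inducer − FL uninduced); mean of n=4.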
# [20] = system: AraC/P_araBAD L-arabinose biosensor (pEH176); assay: as above
# Protocol: as §2
# [21] = system: BenM/P_H16_RS09790 benzoate biosensor (pEH148); assay: as above
# Protocol: as §2
# [22] = system: FdsR/P_H16_RS03165 formate biosensor (pEH134); assay: as above
# Protocol: as §2
# [23] = system: GabR/P_H16_RS23655 GABA biosensor (pEH256); assay: as above
# Protocol: as §2
# [24] = system: KynR/P_H16_RS14030 L-kynurenine biosensor (pEH136); assay: as above
# Protocol: as §2
# [25] = system: NahR/P_H16_RS08125 salicylate biosensor (pEH042); assay: as above
# Protocol: as §2
# [26] = system: OapR/P_H16_RS01330 beta-alanine biosensor (pEH147); assay: as above
# Protocol: as §2
# [27] = system: PcaQ/P_H16_RS30145 3,4-dihydroxybenzoate biosensor (pEH161); assay: as above
# Protocol: as §2
# [28] = system: PhgR/P_H16_RS05530 phenylglyoxylate biosensor (pEH155); assay: as above
# Protocol: as §2
# [29] = system: PhhR/P_H16_RS18365 L-phenylalanine biosensor (pEH137); assay: as above
# Protocol: as §2
# [30] = system: SauR/P_H16_RS13695 sulfonatoacetate biosensor (pEH157); assay: as above
# Protocol: as §2
# [31] = system: TtdR/P_H16_RS10665 tartrate biosensor (pEH083); assay: as above
# Protocol: as §2
# [32] = system: XdhR/P_H16_RS05055 xanthine biosensor (pEH154); assay: as above
# Protocol: as §2
# [33] = system: heterologous inducible system pEH002 (rhamnose/acrylate/cumate/itaconate set); assay: as above
# Protocol: as §2
# [34] = system: heterologous inducible system pEH020 (rhamnose/acrylate/cumate/itaconate set); assay: as above
# Protocol: as §2
# [35] = system: heterologous inducible system pEH040 (rhamnose/acrylate/cumate/itaconate set); assay: as above
# Protocol: as §2
# [36] = system: heterologous inducible system pEH086 (rhamnose/acrylate/cumate/itaconate set); assay: as above
# Protocol: as §2
# 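For relative induction of RFP reporter vs primary effector (background-corrected) in this document: RFP excited at 585 nm with emission read at 620 nm, culture medium blanks subtracted from fluorescence and absorbance prior to normalisation.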
structure (smiles),measurement,setting,value
O=C(O)C1CCCCC1 [cyclohexane-1-carboxylate],relative induction of RFP reporter,[1],2.02%
same,relative induction of RFP reporter,[2],-0.0317%
same,relative induction of RFP reporter,[3],-8.69%
same,relative induction of RFP reporter,[4],-0.578%
same,relative induction of RFP reporter,[5],-0.0345%
same,relative induction of RFP reporter,[6],-0.0105%
same,relative induction of RFP reporter,[7],-0.348%
same,relative induction of RFP reporter,[8],-0.211%
same,relative induction of RFP reporter,[9],-0.472%
same,relative induction of RFP reporter,[10],0.0396%
same,relative induction of RFP reporter,[11],2.19%
same,relative induction of RFP reporter,[12],0.127%
same,relative induction of RFP reporter,[13],-0.00651%
same,relative induction of RFP reporter,[14],-0.97%
same,relative induction of RFP reporter,[15],2.49%
same,relative induction of RFP reporter,[16],0.233%
O=C(O)c1ccccc1O [salicylate],relative induction of RFP reporter,[1],-1.02%
same,relative induction of RFP reporter,[2],-0.0255%
same,relative induction of RFP reporter,[17],-0.169%
same,relative induction of RFP reporter,[18],1.72%
same,relative induction of RFP reporter,[3],-11.3%
same,relative induction of RFP reporter,[4],1.28%
same,relative induction of RFP reporter,[5],-0.0712%
same,relative induction of RFP reporter,[7],-0.51%
same,relative induction of RFP reporter,[8],-0.391%
same,relative induction of RFP reporter,[9],-0.369%
same,relative induction of RFP reporter,[10],0.0177%
same,relative induction of RFP reporter,[11],-0.317%
same,relative induction of RFP reporter,[12],-0.278%
same,relative induction of RFP reporter,[13],0.019%
same,relative induction of RFP reporter,[14],-1.06%
same,relative induction of RFP reporter,[15],0.792%
same,relative induction of RFP reporter,[16],-0.0867%
Nc1ccccc1C(=O)C[C@H](N)C(=O)O [L-kynurenine],relative induction of RFP reporter,[1],-1.84%
same,relative induction of RFP reporter,[2],-0.00708%
same,relative induction of RFP reporter,[17],-0.604%
same,relative induction of RFP reporter,[18],-0.0309%
same,relative induction of RFP reporter,[3],-4.32%
same,relative induction of RFP reporter,[4],-1.24%
same,relative induction of RFP reporter,[5],0.183%
same,relative induction of RFP reporter,[6],0.00391%
same,relative induction of RFP reporter,[7],0.521%
same,relative induction of RFP reporter,[8],-0.136%
same,relative induction of RFP reporter,[9],-0.296%
same,relative induction of RFP reporter,[10],0.00419%
same,relative induction of RFP reporter,[11],-0.312%
same,relative induction of RFP reporter,[12],-0.483%
same,relative induction of RFP reporter,[13],-0.00942%
same,relative induction of RFP reporter,[14],-1.79%
same,relative induction of RFP reporter,[15],-0.886%
same,relative induction of RFP reporter,[16],-0.412%
CCC(=O)O [propanoate],relative induction of RFP reporter,[19],-1.68%
same,relative induction of RFP reporter,[20],-0.00959%
same,relative induction of RFP reporter,[21],-0.0373%
same,relative induction of RFP reporter,[22],-1.16%
same,relative induction of RFP reporter,[23],-3.91%
same,relative induction of RFP reporter,[24],-0.867%
same,relative induction of RFP reporter,[25],-0.000302%
same,relative induction of RFP reporter,[26],-1.95%
same,relative induction of RFP reporter,[27],-0.275%
same,relative induction of RFP reporter,[28],-0.224%
same,relative induction of RFP reporter,[29],-0.418%
same,relative induction of RFP reporter,[30],0.0421%
same,relative induction of RFP reporter,[31],-0.423%
same,relative induction of RFP reporter,[32],-0.832%
same,relative induction of RFP reporter,[33],-0.00545%
same,relative induction of RFP reporter,[34],-0.954%
same,relative induction of RFP reporter,[35],0.605%
same,relative induction of RFP reporter,[36],-0.0388%
CC(=O)C(C)O (stereo unspecified) [acetoin],relative induction of RFP reporter,[2],0.00953%
same,relative induction of RFP reporter,[17],-0.805%
same,relative induction of RFP reporter,[18],-0.0473%
same,relative induction of RFP reporter,[3],-6.92%
same,relative induction of RFP reporter,[4],-1.36%
same,relative induction of RFP reporter,[5],-0.195%
same,relative induction of RFP reporter,[6],0.00159%
same,relative induction of RFP reporter,[7],-0.507%
same,relative induction of RFP reporter,[8],-0.169%
same,relative induction of RFP reporter,[9],-0.461%
same,relative induction of RFP reporter,[10],-0.0229%
same,relative induction of RFP reporter,[11],0.102%
same,relative induction of RFP reporter,[12],-0.695%
same,relative induction of RFP reporter,[13],-0.0013%
same,relative induction of RFP reporter,[14],-1.85%
same,relative induction of RFP reporter,[15],-1.61%
same,relative induction of RFP reporter,[16],0.0808%
O=CO [formate],relative induction of RFP reporter,[1],-0.63%
same,relative induction of RFP reporter,[2],-0.0317%
same,relative induction of RFP reporter,[17],-0.738%
same,relative induction of RFP reporter,[18],0.0137%
same,relative induction of RFP reporter,[4],-0.53%
same,relative induction of RFP reporter,[5],-0.107%
same,relative induction of RFP reporter,[6],0.0105%
same,relative induction of RFP reporter,[7],0.208%
same,relative induction of RFP reporter,[8],-0.0432%
same,relative induction of RFP reporter,[9],-0.511%
same,relative induction of RFP reporter,[10],0.0555%
same,relative induction of RFP reporter,[11],0.287%
same,relative induction of RFP reporter,[12],-0.347%
same,relative induction of RFP reporter,[13],0.0165%
same,relative induction of RFP reporter,[14],-0.251%
same,relative induction of RFP reporter,[15],-0.422%
same,relative induction of RFP reporter,[16],0.516%
O=C(O)C(O)C(O)C(=O)O (stereo unspecified) [tartrate],relative induction of RFP reporter,[1],0.491%
same,relative induction of RFP reporter,[2],-0.00769%
same,relative induction of RFP reporter,[17],-0.687%
same,relative induction of RFP reporter,[18],0.00705%
same,relative induction of RFP reporter,[3],-1.89%
same,relative induction of RFP reporter,[4],0.312%
same,relative induction of RFP reporter,[5],-0.0207%
same,relative induction of RFP reporter,[6],0.0221%
same,relative induction of RFP reporter,[7],-0.132%
same,relative induction of RFP reporter,[8],0.0285%
same,relative induction of RFP reporter,[9],-0.242%
same,relative induction of RFP reporter,[10],0.033%
same,relative induction of RFP reporter,[12],-0.458%
same,relative induction of RFP reporter,[13],0.0177%
same,relative induction of RFP reporter,[14],-0.36%
same,relative induction of RFP reporter,[15],-0.8%
same,relative induction of RFP reporter,[16],0.359%
O=C(O)c1ccccc1 [benzoate],relative induction of RFP reporter,[1],4.78%
same,relative induction of RFP reporter,[2],-0.00267%
same,relative induction of RFP reporter,[17],-0.805%
same,relative induction of RFP reporter,[3],-1.25%
same,relative induction of RFP reporter,[4],-2.52%
same,relative induction of RFP reporter,[5],-0.127%
same,relative induction of RFP reporter,[6],0.078%
same,relative induction of RFP reporter,[7],-0.947%
same,relative induction of RFP reporter,[9],-0.295%
same,relative induction of RFP reporter,[10],-0.0427%
same,relative induction of RFP reporter,[11],-0.474%
same,relative induction of RFP reporter,[12],-0.493%
same,relative induction of RFP reporter,[13],-0.0138%
same,relative induction of RFP reporter,[14],-1.5%
same,relative induction of RFP reporter,[15],-1.2%
same,relative induction of RFP reporter,[16],-0.0216%
